# Measured values reported in the supplement of paper PMC4466140.
# Target: CaNbp2
# Assay: SPOT peptide array binding signal intensity (averaged, normalized) (arbitrary units (background-subtracted, floor 0; scale differs between SH3 domains)); higher = stronger binding of the SH3 domain to the peptide
# Outline: (§1)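 Four yeast species supplied the SH3 domains, which were expressed as GST fusions in E. coli BL21(DE3) and purified on glutathione Sepharose. Incubation with cellulose membranes carrying synthetic 15-mer peptides, cysteines exchanged for serines, ran overnight at 4°C at 10 μg/ml in TBS-based blocking buffer. Binding signal is reported as normalized, background-subtracted spot intensity averaged over replicates, in arbitrary units not shared between domains.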
row,Binder,SPOT peptide array binding signal intensity
1,MAMRPIPPLPTESEY,628

# Target: CaRvs167
# Assay: as above
# Outline: as §1
row,Binder,SPOT peptide array binding signal intensity
1,MAMRPIPPLPTESEY,528

# Target: CaRvs167-3
# Assay: as above
# Outline: as §1
row,Binder,SPOT peptide array binding signal intensity
1,MAMRPIPPLPTESEY,≤ 0

# Target: CaSho1
# Assay: as above
# Outline: as §1
row,Binder,SPOT peptide array binding signal intensity
1,MAMRPIPPLPTESEY,596

# Target: CaSla1-D1-D2
# Assay: as above
# Outline: as §1
row,Binder,SPOT peptide array binding signal intensity
1,MAMRPIPPLPTESEY,128

# Target: CaSla1-D3
# Assay: as above
# Outline: as §1
row,Binder,SPOT peptide array binding signal intensity
1,MAMRPIPPLPTESEY,110

# Target: ScAbp1
# Assay: as above
# Outline: as §1
row,Binder,SPOT peptide array binding signal intensity
1,MAMRPIPPLPTESEY,4.5

# Target: ScBbc1
# Assay: as above
# Outline: as §1
row,Binder,SPOT peptide array binding signal intensity
1,MAMRPIPPLPTESEY,2

# Target: ScBem1-D1
# Assay: as above
# Outline: as §1
row,Binder,SPOT peptide array binding signal intensity
1,MAMRPIPPLPTESEY,≤ 0

# Target: ScBzz1-D1
# Assay: as above
# Outline: as §1
row,Binder,SPOT peptide array binding signal intensity
1,MAMRPIPPLPTESEY,≤ 0

# Target: ScBzz1-D2
# Assay: as above
# Outline: as §1
row,Binder,SPOT peptide array binding signal intensity
1,MAMRPIPPLPTESEY,≤ 0

# Target: ScCyk3
# Assay: as above
# Outline: as §1
row,Binder,SPOT peptide array binding signal intensity
1,MAMRPIPPLPTESEY,≤ 0

# Target: ScFus1
# Assay: as above
# Outline: as §1
row,Binder,SPOT peptide array binding signal intensity
1,MAMRPIPPLPTESEY,106

# Target: ScHof1
# Assay: as above
# Outline: as §1
row,Binder,SPOT peptide array binding signal intensity
1,MAMRPIPPLPTESEY,304

# Target: ScHse1
# Assay: as above
# Outline: as §1
row,Binder,SPOT peptide array binding signal intensity
1,MAMRPIPPLPTESEY,≤ 0

# Target: ScLsb1
# Assay: as above
# Outline: as §1
row,Binder,SPOT peptide array binding signal intensity
1,MAMRPIPPLPTESEY,106

# Target: ScLsb2
# Assay: as above
# Outline: as §1
row,Binder,SPOT peptide array binding signal intensity
1,MAMRPIPPLPTESEY,19.5

# Target: ScLsb3
# Assay: as above
# Outline: as §1
row,Binder,SPOT peptide array binding signal intensity
1,MAMRPIPPLPTESEY,4040

# Target: ScLsb4
# Assay: as above
# Outline: as §1
row,Binder,SPOT peptide array binding signal intensity
1,MAMRPIPPLPTESEY,1070

# Target: ScMyo3
# Assay: as above
# Outline: as §1
row,Binder,SPOT peptide array binding signal intensity
1,MAMRPIPPLPTESEY,21.5

# Target: ScMyo5
# Assay: as above
# Outline: as §1
row,Binder,SPOT peptide array binding signal intensity
1,MAMRPIPPLPTESEY,3

# Target: ScNbp2
# Assay: as above
# Outline: as §1
row,Binder,SPOT peptide array binding signal intensity
1,MAMRPIPPLPTESEY,172

# Target: ScPex13
# Assay: as above
# Outline: as §1
row,Binder,SPOT peptide array binding signal intensity
1,MAMRPIPPLPTESEY,1090

# Target: ScRvs167
# Assay: as above
# Outline: as §1
row,Binder,SPOT peptide array binding signal intensity
1,MAMRPIPPLPTESEY,821

# Target: ScSho1
# Assay: as above
# Outline: as §1
row,Binder,SPOT peptide array binding signal intensity
1,MAMRPIPPLPTESEY,543

# Target: ScSla1-D1-D2
# Assay: as above
# Outline: as §1
row,Binder,SPOT peptide array binding signal intensity
1,MAMRPIPPLPTESEY,167

# Target: ScSla1-D3
# Assay: as above
# Outline: as §1
row,Binder,SPOT peptide array binding signal intensity
1,MAMRPIPPLPTESEY,82.2

# Target: SpAbp1-D1
# Assay: as above
# Outline: as §1
row,Binder,SPOT peptide array binding signal intensity
1,MAMRPIPPLPTESEY,13

# Target: SpBbc1
# Assay: as above
# Outline: as §1
row,Binder,SPOT peptide array binding signal intensity
1,MAMRPIPPLPTESEY,4.75

# Target: SpBzz1-D1
# Assay: as above
# Outline: as §1
row,Binder,SPOT peptide array binding signal intensity
1,MAMRPIPPLPTESEY,79.5

# Target: SpBzz1-D2
# Assay: as above
# Outline: as §1
row,Binder,SPOT peptide array binding signal intensity
1,MAMRPIPPLPTESEY,17

# Target: SpCyk3
# Assay: as above
# Outline: as §1
row,Binder,SPOT peptide array binding signal intensity
1,MAMRPIPPLPTESEY,14

# Target: SpHof1
# Assay: as above
# Outline: as §1
row,Binder,SPOT peptide array binding signal intensity
1,MAMRPIPPLPTESEY,140

# Target: SpHof1-2
# Assay: as above
# Outline: as §1
row,Binder,SPOT peptide array binding signal intensity
1,MAMRPIPPLPTESEY,110

# Target: SpHof1-3
# Assay: as above
# Outline: as §1
row,Binder,SPOT peptide array binding signal intensity
1,MAMRPIPPLPTESEY,26.8

# Target: SpHse1
# Assay: as above
# Outline: as §1
row,Binder,SPOT peptide array binding signal intensity
1,MAMRPIPPLPTESEY,66

# Target: SpLsb1
# Assay: as above
# Outline: as §1
row,Binder,SPOT peptide array binding signal intensity
1,MAMRPIPPLPTESEY,67.8

# Target: SpLsb4
# Assay: as above
# Outline: as §1
row,Binder,SPOT peptide array binding signal intensity
1,MAMRPIPPLPTESEY,2610

# Target: SpMyo1
# Assay: as above
# Outline: as §1
row,Binder,SPOT peptide array binding signal intensity
1,MAMRPIPPLPTESEY,309

# Target: SpNbp2
# Assay: as above
# Outline: as §1
row,Binder,SPOT peptide array binding signal intensity
1,MAMRPIPPLPTESEY,42.5

# Target: SpPex13
# Assay: as above
# Outline: as §1
row,Binder,SPOT peptide array binding signal intensity
1,MAMRPIPPLPTESEY,72

# Target: SpRvs167
# Assay: as above
# Outline: as §1
row,Binder,SPOT peptide array binding signal intensity
1,MAMRPIPPLPTESEY,1130

# Target: SpSla1-D1-D2
# Assay: as above
# Outline: as §1
row,Binder,SPOT peptide array binding signal intensity
1,MAMRPIPPLPTESEY,2

# Target: SpSla1-D3
# Assay: as above
# Outline: as §1
row,Binder,SPOT peptide array binding signal intensity
1,MAMRPIPPLPTESEY,28
